The text below walks through data of PubChem BioAssay AID2546 (National Center for Advancing Translational Sciences (NCATS), 2010).

Structures are written as SMILES. Hit rate of the full screen: of about 310,000 compounds, about 11,000 (3.5%) were called active. Where a call stands in place of a potency, no number is given. Roughly 8% stayed inconclusive and do not appear here. The sample holds actives, similar compounds and a random draw of the others, so the mix is not that of the screen. Calls come from the whole dose curve; as a rule, active = well fitted inhibition curve with a large enough effect; inconclusive = small, poorly fitted or top-dose-only effect, or effect the other way; inactive = flat fitted curve, though single readings scatter.
Potency is the fitted concentration of half-maximal effect.

The assay in a line: VP16 counterscreen qHTS for inhibitors of ROR gamma transcriptional activity.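 Note: Gal4-VP16 expression switched on by copper sulfate through the metallothionein promoter; nearly all actives have a fitted effect of over 50% in size.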 The following applies: Drosophila S2 Gal4-VP16 UAS-luciferase, luminescence, 20 h; series mostly up to 53.6 µM.
Consider `CCC(NC(=O)c1cc(COc2ccc(F)c(F)c2)on1)c1ccncc1` (centres undefined), for which the Potency entry was “inactive”.
To `CSc1ncccc1C(=O)Nc1ccc(C)cn1` belongs “inactive”; to `Cc1ccc2c(=O)cc(C(=O)NCCc3ccc(S(N)(=O)=O)cc3)oc2c1C`, “inactive”; to `C/C(=N/NC(=O)c1ccc(Br)o1)c1ccc(C)o1`, “inactive”.
To `COc1ccc(/C=N/NC(=O)C2CC2)c(OC)c1OC` belongs “inactive”; to `COc1ccc2c(c1OC)C(=O)N(c1ccc(O)cc1)C2`, “inactive”; to `Cc1nc2ccccc2cc1OCc1ccc(F)cc1`, 6.31 µM (active).
To `Cc1ccc(CSCC2Nc3ccc(C(=O)N4CCN(c5ccc(F)cc5)CC4)cc3NC2=O)cc1` (centres undefined) belongs “inactive”; to `COc1ccccc1CNC(=O)C1CCN(S(=O)(=O)c2ccc3c(c2)CC(C)N3C(=O)C2CC2)CC1` (centres undefined), “inactive”.
As for `Cc1cc(C(=O)N/N=C/c2ccccc2[N+](=O)[O-])c(C)o1`, the Potency entry is “inactive”.
To `COc1ccc(-c2nc(CS(=O)(=O)CC(=O)NCc3cccc(Br)c3)c(C)o2)cc1` belongs “inactive”.
To `COc1cccc(/C=C/c2ccc3ccccc3n2)c1OC(C)=O` belongs 5.01 µM (active); to `COC(=O)c1ccc(NC(=S)NN2CCOCC2)cc1`, “inactive”; to `CCn1c2ccccc2c2cc(NC(=S)N3CCOCC3)ccc21`, 22.4 µM (active).
To `CC(C)c1ccc(NC(=O)Cn2ncc3ccccc32)cc1` belongs “inactive”; to `COc1ccc(S(=O)(=O)N2CCOCC2)cc1C(=O)Nc1nc2ccccc2s1`, “inactive”; to `O=C1/C(=C\c2cccnc2)CN(Cc2ccccc2)C/C1=C\c1cccnc1`, 2 µM (active).
On to `COc1cccc(-c2cccc(NC(=O)C3CCN(C4CCC4)CC3)c2)c1`, for which the Potency entry was “inactive”.
Regarding `CC(C)c1ccc(S(=O)(=O)N2CCN(C(=O)c3ccc(N4CCCC4)c([N+](=O)[O-])c3)CC2)cc1`, the Potency result was “inactive”.
The entry for `CC(NCC(=O)Nc1cc(Cl)cc(Cl)c1)c1ccccc1` (centres undefined) is “inactive”; for `Cn1nccc1C(=O)N1CCCC(C(=O)c2ccc(Oc3ccccc3)cc2)C1` (centres undefined) it is “inactive”; for `O=C(CCCc1ccccc1)NCc1ccccc1` it is “inactive”.
To `CCCC1CCC(=NNC(=S)NCCc2ccccc2)CC1` (centres undefined) belongs 11.2 µM (active); to `Cc1cc(C(=O)NCCCc2ccccc2)no1`, “inactive”.
Take `N#CNC1=NCN(CCc2ccccc2)CN1`: the Potency result was “inactive”.
On to `C/C(=N\NC(N)=S)c1ccncc1`, for which the Potency result was “inactive”.
To `C/C(=N\NC(=O)c1nc(C)cc(C)n1)c1ccccc1` belongs “inactive”; to `O=C(CSc1ncn[nH]1)Nc1nc(-c2cccc([N+](=O)[O-])c2)cs1`, 17.8 µM (active); to `COc1ccc2nc(Nc3nc(-c4ccncc4)cs3)sc2c1`, “inactive”.
The entry for `O=C(CCCn1c(=O)[nH]c2cc(Cl)ccc2c1=O)NCCN1CCN(c2ccccc2)CC1` is “inactive”; for `CCCOC(=O)Nc1sc2c(c1C(=O)OCC)CCC2` it is “inactive”.
The entry for `COC(=O)c1ccc2c(C(C)(C)O)c(C(C)(C)O)[nH]c2c1` is “inactive”.
`COc1ccc(OCc2cn3c(C)cc(C)nc3n2)cc1`: the Potency entry was “inactive”.
The entry for `Cc1cc2ccccc2n1CCC(=O)O` is “inactive”.
The entry for `COc1cc(/C=N/NC(=O)c2ccccc2)ccc1OS(=O)(=O)c1ccccc1` is “inactive”; for `Cc1onc(-c2ccccc2)c1C(=O)Nc1ccccc1C#N` it is “inactive”; for `COc1ccc(CN2CN(C3CCCC3)CSC2=S)cc1` it is 11.2 µM (active).
With `Cc1cccc(C(=O)Nc2ccccc2N2CCN(c3ccc(F)cc3)CC2)c1`, the Potency entry is “inactive”.
The entry for `O=C(CC(=O)N/N=C\c1ccc(F)cc1)NCCc1ccccc1` is “inactive”; for `Cc1cccc(-n2ncc(C#N)c2-n2cccc2)c1` it is “inactive”.
Turning to `Cn1c(SCC(=O)N2CCCC2)nnc1-c1ccc2c(c1)OCO2`, the Potency entry was “inactive”.
In the case of `CN(Cc1ccccc1Cl)C(=O)C1CCC(=O)N(CCc2cccc(F)c2)C1` (centres undefined), the Potency entry is “inactive”.
The entry for `Cc1nc(NC(=O)c2ccc3c(c2)OCCO3)ccc1Br` is “inactive”.
To `COc1ccc(OCC(O)CNCCNc2nccc(C(F)(F)F)n2)cc1` (centres undefined) belongs “inactive”; to `O=C(/C=C/c1ccc2c(c1)OCCO2)c1ccc(O)cc1`, 4.47 µM (active); to `COc1ccc(OC)c(S(=O)(=O)N2CCCC(C(=O)NCCc3ccccc3)C2)c1` (centres undefined), “inactive”.
The entry for `CCOC(=O)C1(Cc2cccc(OC)c2)CCCN(C(=O)CCSC)C1` (centres undefined) is “inactive”.
Regarding `O=C(N/N=C\C1CC=CCC1)c1ccc(Br)o1` (centres undefined), the Potency result is “inactive”.
To `CN(C(=O)c1ccccc1)c1nccnc1C#N` belongs “inactive”.
The entry for `O=C(Nc1ccc(C(=O)N2CCCCC2)cc1)c1cccc([N+](=O)[O-])c1` is “inactive”; for `COc1ccc(C(=O)Nc2ccccc2C(=O)NCc2ccco2)cc1` it is “inactive”.
The entry for `CN1CCN(C(=O)c2cnn(-c3ccccc3)c2NC(=O)c2ccc([N+](=O)[O-])cc2)CC1` is “inactive”.
With `CCOC(=O)c1c(NC(=O)C(C)Sc2c[nH]c3ccccc23)sc2c1CCC2` (centres undefined), the Potency result was “inactive”.
The figure for `S=c1[nH]nc(-c2cc(-c3ccccc3)n[nH]2)n1/N=C/c1c2ccccc2cc2ccccc12` is 6.31 µM (active); for `COc1cccc(NC(=O)C(=O)c2cn(CC(=O)N3CCOCC3)c3ccccc23)c1` it is “inactive”.
To `COc1ccc(/C=C2\SC(=O)N(CCC(=O)NCCCn3ccnc3)C2=O)cc1` belongs “inactive”.
Take `C=CS(=O)c1sc(Cl)c(N2CCOCC2)c1[N+](=O)[O-]` (centres undefined): the Potency is 3.98 µM (active).
Consider `CC(C)OCCCNC(=O)CN1C(=O)/C(=C/c2ccccc2F)Oc2ccccc21`, for which the Potency entry is “inactive”.
As to `Cc1nnc2n1N=C(c1ccccc1)CS2`, the Potency result was “inactive”.
On to `Cc1c(Cl)cccc1NC(=S)NCc1ccc2c(c1)OCO2`, for which the Potency was 11.2 µM (active).
To `CCC(C)C(=O)Nc1ccccc1N1CCN(c2ccc(F)cc2)CC1` (centres undefined) belongs “inactive”.
Regarding `CCOC(=O)N1CCC(N2Cc3cccc(C(=O)Nc4ccc(S(=O)(=O)N(CC)CC)cc4)c3C2=O)CC1`, the Potency entry was “inactive”.
The entry for `Cc1ccccc1OCC(=O)Nc1nnc(S(=O)(=O)N2CCCC2)s1` is “inactive”; for `CCNc1ncc2ncc(=O)n(Cc3cccc(OC)c3)c2n1` it is 11.2 µM (active).
The entry for `CCCNC(=S)N1CCC(NC(=O)c2ccc(OC)cc2)CC1` is “inactive”.
On to `CCC1(C)Cc2c(sc3nnn(CC(=O)Nc4ccc(Cl)cc4)c(=O)c23)CO1` (centres undefined), for which the Potency result was “inactive”.
The figure for `O=C(O)c1ccc(N/N=C/c2ccc3ncccc3c2)cc1` is 0.398 µM (active); for `Oc1ccc(/C=N/NC2=NCCCCC2)c(O)c1` it is “inactive”.
The entry for `COC(=O)c1ccc2c(=O)n(CCN3CCOCC3)c(SCC(=O)Nc3cccc(OC)c3)nc2c1` is “inactive”; for `CCN1CCN(c2cc3nc(C)n(Cc4ccccc4)c(=O)c3cc2NC(=O)c2ccccc2F)CC1` it is 11.2 µM (active); for `CCC1(C)Cc2c(sc3nc(SC)[nH]c(=O)c23)CO1` (centres undefined) it is “inactive”.
Take `O=C(CN1C(=O)COc2ccc(Cl)cc21)Nc1ccc(N2CCOCC2)cc1`: the Potency entry was “inactive”.
For `CC(C)(C)n1nnnc1C(c1ccc(F)cc1)N1CCN(Cc2ccc3c(c2)OCO3)CC1` (centres undefined), the Potency result is “inactive”.
The figure for `Cc1c(Cl)c([N+](=O)[O-])nn1Cc1ccc(C(=O)N/N=C\c2cc(Cl)ccc2O)o1` is 11.2 µM (active).
To `Cc1c(Cl)c([N+](=O)[O-])nn1CCCC(=O)Nc1cc(Cl)ccc1Cl` belongs “inactive”; to `O=C(Nc1ccc2c(c1)OCCO2)c1ccc(Cl)c(S(=O)(=O)N2CCCCC2)c1`, “inactive”.
To `O=C(/C=C/c1ccco1)Nc1cccc(-c2nc3ccccc3[nH]2)c1` belongs “inactive”; to `Nc1ncc(CN2CCCC(C(=O)Nc3ccc(-c4ccco4)cc3)C2)cn1` (centres undefined), “inactive”.
Regarding `COc1ccc(NC(=O)c2cn(-c3ccccc3)nc2SC)cc1`, the Potency result was “inactive”.
Regarding `Cc1onc(-c2ccccc2)c1C(=O)N=C(N)c1ccc(Cl)cc1`, the Potency entry was “inactive”.
The entry for `COc1ccc2nc(C)cc(Nc3cccc(C(=O)O)c3)c2c1` is “inactive”; for `Cc1c(C(C)(C)O)[nH]c2ccc(C#N)cc12` it is “inactive”; for `CC(=O)Nc1cccc(/C(C)=N/NC(=O)c2ccccc2Cl)c1` it is “inactive”.
To `Cc1ccc(C(=O)Nc2nnc(C3=COCCO3)o2)cc1C` belongs 0.282 µM (active); to `CCOC(=O)c1cccc(NC(=O)C2CCN(c3ncnc4c3nc3n4CCCCC3)CC2)c1`, “inactive”.
The entry for `CCn1cc(C(=O)NCC(=O)NC(C)(C)CO)c(=O)c2cc3c(cc21)OCO3` is “inactive”; for `O=C(c1cc2ccccc2o1)N1CCN(c2cccc(C(F)(F)F)c2)CC1` it is “inactive”.
Turning to `Cc1ccc2oc(C(=O)N3CCN(C)C[C@@H]3C(C)C)c(C)c2c1`, the Potency result was “inactive”.
The entry for `Cc1ccc(C(=O)NC23CC4CC(CC(C4)C2)C3)c(Cl)c1` is “inactive”; for `O=C(/C=C/c1ccco1)NC(=S)N1CCCCC1` it is 22.4 µM (active).
To `O=C(Cc1ccccc1)N1N=C(c2ccncc2)CC1(O)C(F)(F)F` (centres undefined) belongs “inactive”.
To `COc1ccc(NC(=O)CN(C)C(=O)CNC(=O)C2CCCCC2)cc1` belongs “inactive”; to `Cc1ccc(NC(=S)NCCN2CCOCC2)cc1`, “inactive”; to `Cc1cc(C)nc(N/N=C/c2ccc([N+](=O)[O-])o2)n1`, “inactive”.
In the case of `CSc1c(SCc2ccccc2)cnn(Cc2ccccc2)c1=O`, the Potency is 7.08 µM (active).
Turning to `Cn1c(Nc2cccc(Cl)c2)nc2ccccc21`, the Potency entry is “inactive”.
The entry for `CCOc1ccc(N(CC(=O)Nc2ccccc2F)S(=O)(=O)c2c(C)[nH]c(=O)[nH]c2=O)cc1` is “inactive”; for `O=c1[nH]c(/C=C\c2cccc(C(F)(F)F)c2)nc(O)c1[N+](=O)[O-]` it is “inactive”.
The figure for `O=C(Nc1nnc(C2=COCCO2)o1)c1ccc([N+](=O)[O-])s1` is 3.16 µM (active).
Turning to `O=C(O)CCn1c(Cc2ccccc2)nc2ccccc21`, the Potency result was “inactive”.
The entry for `O=C(Nc1cn(-c2ccccc2)nc1-c1ccccc1)c1ccccc1` is “inactive”; for `O=C(N/N=C/c1ccc([N+](=O)[O-])cc1)c1c[nH]c2ccccc12` it is “inactive”; for `C=C(C)COc1ccc(-c2n[nH]c(C)c2-c2ccccc2OC)c(O)c1` it is 14.1 µM (active).
The entry for `COc1ccc(C)cc1Nc1nc(-c2c(C)[nH]c3ccccc23)cs1` is “inactive”.
